# Assay outcomes as filed in PubChem BioAssay.
# PNC assembly inh: blocks assembly of the perinucleolar compartment; AID 2417; actives 3.1% (n = 140,000); PC3M PTB-GFP, PNC prevalence imaging, 16 h; hits give low values; activity change (PNC), negative = inhibition, % at 10 µM;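 active means readout at or below -70, meaning at least 70% loss of cells showing the perinucleolar compartment, a nuclear body marking cancer cells; inconclusive means readout between -30 and a set limit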;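 further: plate controls were DMSO wells for no effect and camptothecin positive control wells for full effect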
#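 Read-out is percentage of cells bearing a perinucleolar compartment, from automated 20x imaging of fixed, Hoechst-stained PC3M PTB-GFP cells. Cells were seeded 4 h, then exposed 16 h to compound (23 nl of library stock) in duplicate plates.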
# IMPase Li inh: cell-permeable IMPase inhibitors with lithium potentiation. CHO-M1 cells, IP1 TR-FRET (IP-One), carbachol + lithium. Potency, µM (titrated, usually from 59.4 µM), for inactives: at the highest dose activity, negative = IMPase inhibition, usual class: inhibitors. actives 0.35% (n = 210,000). AID 1457;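 further: IP1 builds up when IMPase is blocked and the TR-FRET signal falls; potency means the concentration at half of the fitted maximal effect; plate controls were basal vehicle for no effect and high inhibitor control for full effect; nearly all actives have a fitted effect of over 50% in size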
#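 Lithium-sensitised IP1 accumulation assay; M1-expressing CHO cells treated 30 min at 37C with compound. Competitive antibody detection by time-resolved FRET followed a 10 min room-temperature lysis step.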
# IMPase cell inh: cell-permeable inhibitors of inositol monophosphatase (IMPase); inhibition (IP1 accumulation), % at 46.1 µM; AID 901; P97697; 120,000 tested, under 10 active; CHO-M1 cells, IP1 accumulation, HTRF TR-FRET ratio; active means well fitted curve in the direction sought with a large enough effect in the signal ratio, not every such curve was filed as active; inconclusive means small, poorly fitted or top-dose-only effect, or a change in a side signal; inactive means no such curve, though single readings can be large or run the other way; the % refers to the signal ratio;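 further: cells stimulated with carbachol in lithium chloride buffer; plate controls were DMSO basal wells for no effect and reference inhibitor wells for full effect; higher means more IMPase inhibition seen as more IP1 and lower FRET ratio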
# Target sequence (P97697 whole entry, looked up): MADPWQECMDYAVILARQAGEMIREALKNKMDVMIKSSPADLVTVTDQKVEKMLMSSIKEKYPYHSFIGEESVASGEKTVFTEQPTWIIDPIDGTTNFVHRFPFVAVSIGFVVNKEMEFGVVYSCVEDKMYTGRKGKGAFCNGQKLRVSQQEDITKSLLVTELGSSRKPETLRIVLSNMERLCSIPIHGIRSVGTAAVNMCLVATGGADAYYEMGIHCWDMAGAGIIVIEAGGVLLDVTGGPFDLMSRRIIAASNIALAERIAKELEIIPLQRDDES
#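 CHO-M1, 2000 cells/well, cultured 16–30 h; cpd up to 46 uM; carbachol (50 uM solution, stimulation buffer w/ 50 mM LiCl, pH 7.4), 30 min 37C; IP-One TR-FRET, 10 min RT; Ex 320/Em 665, 620; Hill-fit AC50.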
# 12-hLO inh: inhibitors of human 12-lipoxygenase (ALOX12) | Potency, µM (doses to about 57.1 µM), for inactives: at the highest dose activity change, negative = inhibition, usual class: inhibitors | P18054 | actives 0.12% (n = 150,000) | purified 12-hLO, xylenol orange hydroperoxide absorbance; further: potency means the concentration at half of the fitted maximal effect; nearly all actives have a fitted effect of over 55% in size
#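 Hydroperoxide output read as Fe(III)-xylenol orange absorbance, 573-to-405 nm ratio, after 30 min reaction with 40 uM arachidonic acid. Enzyme: 150 nM purified human 12hLO, 15 min compound preincubation; 25 mM Hepes pH 7.0, room temperature.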
# ALDH1A1 inh: blocks purified human ALDH1A1 activity. Potency, µM (doses to about 75.3 µM), for inactives: at the highest dose activity, negative = inhibition, actives largely listed as inhibitors. P00352. actives 7.3% (n = 220,000). Purified ALDH1A1, NADH fluorescence, propionaldehyde substrate; active means well fitted inhibition curve with a large enough effect, not every such curve was filed as active; inconclusive means small, poorly fitted or top-dose-only effect, or another doubt; inactive means no such curve, though single readings can be large or run the other way;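 further: potency means the concentration at half of the fitted maximal effect; plate controls were no enzyme wells and a reference inhibitor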
# HPGD inh: blocks human HPGD enzyme activity; P15428; purified HPGD, NADH fluorescence kinetic, PGE2 substrate; Potency, µM, for the others: at the top dose activity change, negative = inhibition, most hits filed as inhibitors; actives 4.3% (n = 150,000); active means well fitted inhibition curve with a large enough effect, not every such curve was filed as active; inconclusive means small, poorly fitted or top-dose-only effect, or another doubt; inactive means no such curve, though single readings can be large or run the other way; further: potency means the concentration at half of the fitted maximal effect
# Target sequence (P15428 whole entry, looked up): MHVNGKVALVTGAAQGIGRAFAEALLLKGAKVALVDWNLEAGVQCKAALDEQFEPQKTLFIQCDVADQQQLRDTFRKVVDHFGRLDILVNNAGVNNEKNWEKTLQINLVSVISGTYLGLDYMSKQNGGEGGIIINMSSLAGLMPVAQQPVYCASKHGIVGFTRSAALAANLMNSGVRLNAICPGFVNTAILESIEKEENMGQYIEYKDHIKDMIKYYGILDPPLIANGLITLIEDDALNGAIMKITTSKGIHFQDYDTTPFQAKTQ
#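 20 nM HPGD preincubated 15 min at room temperature with compound in 50 mM Tris-HCl pH 8, 0.01% Tween 20. Started with 1 mM NAD+ and 30 uM prostaglandin E2; NADH fluorescence (360/450 nm) read 5 times over 30-s intervals, last minus first.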
# The depositor's hits bear a star; ? = inconclusive; nt = no result shown; ! = a repeat was not active; [ ] = dose if it differs, or a comment. Compounds with a hit are over-represented: about 11% of the library has one in this group of screens. Unless noted, the call rests on the fitted dose curve; in most records, active means well fitted curve in the direction sought with a large enough effect; inconclusive means small, poorly fitted or top-dose-only effect, or another doubt; inactive means no such curve, though single readings can be large; an effect the other way counts as inactive or inconclusive. Unless noted, on the % scale 0 is the no-effect control and ±100 the full control effect.
SMILES,PNC assembly inh,IMPase Li inh,IMPase cell inh,12-hLO inh,ALDH1A1 inh,HPGD inh
Cc1onc(-c2ccccc2Cl)c1C(=O)Nc1ccc(-c2nnc3n2CCCCC3)cc1,?,9%[38.3 µM],9,-4%,-6%,16µM*
O=C(NCc1ccccc1)C1=C[C@@H](c2coc3ccccc3c2=O)C[C@@H](OCCCCO)O1,nt,3%,nt,nt,?,nt
Cn1ncc([N+](=O)[O-])c1C(=O)Nc1nc2ccccc2n1CCN1CCCCC1,-4,7.9µM*,8,-1%,?,-11%
COC(=O)c1ccc(NC(=O)CSCC(=O)OCC(=O)c2ccc(Br)cc2)cc1,0,14%[38.3 µM],4,0%,22µM*,-30%
CC1CC(C)CN(c2cc(N(C)CCO)c([N+](=O)[O-])c3nonc23)C1 (stereo not given),nt,-8%,nt,nt,11µM*,nt
COc1cccc2oc(-c3ccc(O)cc3)cc(=O)c12,nt,11%,2,-3%,?,-25%
Cc1ccc(S(=O)(=O)n2nc(-c3ccccc3)nc2NCc2ccccc2Cl)cc1,nt,nt,5,nt,nt,nt
O=C(c1cnn2c(C(F)(F)F)cc(-c3ccc4c(c3)OCO4)nc12)N1CCCC1,14,-6%[38.3 µM],0,-4%,0%,4.5µM*
CCCCCc1nnc(NC(=O)C2CCCO2)s1 (stereo not given),41,32%[38.3 µM],8,2%,?,-7%
COc1cccc(-n2c(=O)c3cc(OC)c(OC)cc3n(CC(=O)Nc3ccc(F)cc3)c2=O)c1,nt,nt,-24,nt,nt,nt
CCOc1cc(-c2nc3c(c(CC)nn3-c3ccccc3)c3cc(OC)c(OC)cc23)ccc1O,nt,nt,-28,nt,nt,nt
CC1CN=C(N(C(=O)Nc2ccccc2)c2ccc(F)cc2)S1 (stereo not given),-26,5%[38.3 µM],4,1%,-6%,10µM*
CCN(CC)C(=O)Cn1nnc(-c2ccc(C)o2)n1,-3,-1%[38.3 µM],-1,0%,25µM*,-11%
CSc1nnc(-c2cc(Br)ccc2N=Cc2c(C)[nH]n(-c3ccccc3)c2=O)c(=O)[nH]1,nt,10%,nt,nt,19µM*,nt
COc1ncc2ncc(=O)n(C[C@H]3CCCO3)c2n1,nt,1%,nt,nt,?,nt
COc1cc(C2CC(=O)Oc3cc(C)c(Br)c(C)c32)cc(OC)c1OC (stereo not given),nt,23%,nt,-2%[0.00818 µM],-8%,-17%
CCCn1cc(SCC(=O)NCc2ccco2)c2ccccc21,-22,18%[38.3 µM],6,-4%,?,18µM*
O=C(COC(=O)/C=C/c1ccco1)NCc1ccccc1,nt,-2%,nt,nt,-8%,nt
O=C(O)c1cccc(NC(=S)NC(=O)c2ccc(-c3ccccc3)cc2)c1,nt,-13%,nt,nt,25µM*,nt
CCCC(=O)Nc1ccc(C(=O)N2CCCC2)cc1,?,23%[38.3 µM],-2,0%,6%,14µM*
O=C(Nc1nnc(CSCc2ccccc2F)s1)c1cccc([N+](=O)[O-])c1,-100*,10%,0,-2%,25µM*,?
CCN(CC)CCCC(C)n1c(-c2ccccc2)nc2c(NCc3ccccc3)nc(C)nc21 (stereo not given),nt,12%,nt,0%,?,?
CCn1c(CNC(=O)c2ccc(OC)cc2)nnc1SCC(=O)c1ccccc1,10,6%,-4,3%,13µM*,-16%
COc1ccc(NC(=O)c2ccco2)cc1S(=O)(=O)N1CCOCC1,nt,1%,nt,nt,2%,nt
Cc1noc(C)c1C(=O)N1CCC2(CCCN(c3ccncc3)C2)CC1,nt,12%,nt,-1%,4%,-9%
SMILES,PNC assembly inh,IMPase Li inh,IMPase cell inh,12-hLO inh,ALDH1A1 inh,HPGD inh
CCCCCC(=O)NC(Cc1ccc(OC)c([N+](=O)[O-])c1)C(=O)O (stereo not given),nt,-10%,nt,nt,13µM*,nt
COc1ccc(S(=O)(=O)N(CC(=O)N2CCN(c3ccccc3OC)CC2)c2ccccc2)cc1,22,6%[38.3 µM],-9,2%,7.1µM*,-21%
CCNc1sc(C(=O)c2cccs2)c(N)c1-c1nc2ccccc2s1,40,11%[38.3 µM],5,-19%,?,-18%
Cc1cccc2cc(CN(CC3CCCO3)S(=O)(=O)c3ccccc3)c3nnnn3c12 (stereo not given),-21,-1%[38.3 µM],3,1%,?,-12%
O=C1C2CCC(C2)[C@@H]2CCCCN12 (stereo not given in full),nt,3%,nt,1%[0.00818 µM],?,-12%
CCOC(=O)C1=C(c2ccccc2)NC(SCC(=O)Nc2ccc(C)cc2)=C(C#N)C1c1ccco1 (stereo not given),17,-6%[38.3 µM],1,-20%,3%,-27%
O=C(Nc1ccccc1)Nc1ccc(C(=O)N2CCCC2)cc1,nt,1%,nt,nt,7%,nt
CCCC(=O)Nc1ccccc1-c1nnn(CC(=O)Nc2ccc(OCC)cc2)n1,-19,2%,3,8%,10%,-9%
CCC(C)c1ccc(Nc2ncccc2C#N)cc1 (stereo not given),51,-1%[38.3 µM],4,-7%,?,18µM*
CCCC(c1cc(C(C)(C)C)c(O)cc1C)c1cc(C(C)(C)C)c(O)cc1C,nt,-2%,nt,-4%[11.4 µM],7%[13.5 µM],-20%
COc1ccc2c(c1)CC(C1(O)C(=O)Nc3ccccc31)C2=O (stereo not given),11,2%[38.3 µM],2,-2%,32µM*,-1%
O=C1CCC[C@H]1C(=O)Nc1ccc2ccccc2c1,nt,-11%,nt,2%[11.4 µM],12%[13.5 µM],-7%
Cn1cc(C=C2C(=O)Nc3cccnc32)c2ccccc21,nt,14%,nt,-1%[0.00818 µM],-5%,-6%
CCOC(=O)c1c(NC(=O)c2cc(-c3ccc(O)cc3)on2)sc(C(C)=O)c1C,24,5%,nt,-2%,22µM*,18µM*
CCOC(=O)c1c(NC(=O)C2=C(C)NC(=S)NC2c2ccc(F)cc2)sc(C)c1C (stereo not given),-29,0%,nt,?,14µM*,?
CCCS(=O)(=O)N1CCC(C(=O)NC2CCCC(C)C2C)CC1 (stereo not given),-16,11%[38.3 µM],3[1.84 µM],1%,-4%,-13%
O=C(CN1CCN(c2ccccn2)CC1)Nc1cccc(C(F)(F)F)c1,26,-9%[38.3 µM],5,-11%,9.5µM*,5%
CCOc1ccc(NC(=O)c2c(NC(=O)c3ccccc3Br)sc3c2CCC(C)C3)cc1 (stereo not given),nt,nt,-2,nt,nt,nt
CCn1c(SCc2ccc(Cl)cc2)nc2nc3c(cc2c1=O)CCCC3,1,15%,nt,-4%,13µM*,-25%
Cc1cc(=O)oc2c1c(C)nn2-c1ccc(C(=O)OC(C)C)cc1,?,1%[38.3 µM],5,-10%,1.1µM*,-13%
COc1ccc(C2(C(=O)Nc3nncs3)CCCC2)cc1,-80*,5%[38.3 µM],-13,4%,-2%,-10%
